# Test results: PubChem BioAssay
# The source made the active and inactive calls. Unless noted, no rule for the calls is given here.
# What was measured:
# [1] = A549 cell viability effects, profiling panel, calcein-AM fluorescence, 48 h, basal (AID 1162); conditions: higher = more signal; also: test concentration not given here
# [2] = adipocyte viability effects, profiling panel, cell-based, 3T3-L1 adipocytes, calcein-AM fluorescence, 48 h, basal (AID 1163); conditions: 3T3-L1 adipocytes viability, higher = more signal; also: test concentration not given here
# [3] = HepG2 cell viability effects, profiling panel, calcein-AM fluorescence, 48 h, basal (AID 1164); conditions: higher = more signal; also: test concentration not given here
# [4] = MM1S cell viability effects, profiling panel, calcein-AM fluorescence, 48 h, basal (AID 1165); conditions: higher = more signal;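 also: viability of MM1S multiple myeloma cells under basal unstimulated conditions; test concentration not given here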
# [5] = basal RPMI8226 viability, no added stimulus, profiling panel, cell-based, calcein-AM fluorescence, 48 h, PK04 Diversity Set (AID 1166); conditions: RPMI8226 myeloma viability, higher = more signal;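 also: cells grown under basal conditions without added stimulus; test concentration not given here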
# [6] = basal HepG2 mitochondrial membrane potential changes, profiling panel, cell-based, JC-1 fluorescence, 24 h, 100 nL compound (AID 1167); conditions: higher = more signal; also: test concentration not given here
# [7] = basal 3T3-L1 adipocyte mitochondrial potential changes, profiling panel, cell-based, JC-1 fluorescence, 3T3-L1 adipocytes, 24 h, 100 nL compound (AID 1168); conditions: JC-1 mitochondrial fluorescence, higher = more signal, called active from +8 up or from −8 down; also: test concentration not given here
# [8] = basal RPMI8226 mitochondrial membrane potential changes, profiling panel, cell-based, JC-1 fluorescence, 24 h, 100 nL compound (AID 1169); conditions: RPMI8226 myeloma, JC-1 mitochondrial potential fluorescence, higher = more signal; also: test concentration not given here
# [9] = basal MM1S mitochondrial membrane potential changes, profiling panel, cell-based, JC-1 fluorescence, 24 h, 100 nL compound (AID 1170); conditions: higher = more signal; also: test concentration not given here
# [10] = A549 lung cancer cell viability effects, profiling panel, resazurin fluorescence, 24 h, PK04 Diversity Set (AID 1171); conditions: higher = more signal, called active from +8 up or from −8 down; also: test concentration not given here
# [11] = HepG2 liver cancer cell viability effects, profiling panel, resazurin fluorescence, 24 h, PK04 Diversity Set (AID 1172); conditions: higher = more signal; also: test concentration not given here
# [12] = basal S. cerevisiae growth modulation, no modifier, primary screen, OD600, strain BY4716, 24 h, basal condition (AID 1173); conditions: OD600, 24 h, higher = more signal, called active from +8 up or from −8 down
# [13] = MM1S myeloma cell viability, profiling panel, resazurin fluorescence, basal, 24 h, PK04 Diversity Set (AID 1174); conditions: higher = more signal, called active from +8 up or from −8 down;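 also: MM1S multiple myeloma cell line; test concentration not given here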
# [14] = biological target: Dihydroorotate dehydrogenase (quinone), mitochondrial (Plasmodium falciparum (isolate 3D7)) (UniProt Q08210); assay: PfDHODH enzyme inhibitors, primary screen, biochemical, C-terminal His tag, absorbance 600 nm (AID 1175); conditions: DCIP absorbance 600 nm, higher = more signal, called active from +8 up or from −8 down;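 also: recombinant parasite enzyme with a five histidine tag at its C terminus; test concentration not given here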
# Sequence of Dihydroorotate dehydrogenase (quinone), mitochondrial (Plasmodium falciparum (isolate 3D7)) (Q08210 whole entry, looked up): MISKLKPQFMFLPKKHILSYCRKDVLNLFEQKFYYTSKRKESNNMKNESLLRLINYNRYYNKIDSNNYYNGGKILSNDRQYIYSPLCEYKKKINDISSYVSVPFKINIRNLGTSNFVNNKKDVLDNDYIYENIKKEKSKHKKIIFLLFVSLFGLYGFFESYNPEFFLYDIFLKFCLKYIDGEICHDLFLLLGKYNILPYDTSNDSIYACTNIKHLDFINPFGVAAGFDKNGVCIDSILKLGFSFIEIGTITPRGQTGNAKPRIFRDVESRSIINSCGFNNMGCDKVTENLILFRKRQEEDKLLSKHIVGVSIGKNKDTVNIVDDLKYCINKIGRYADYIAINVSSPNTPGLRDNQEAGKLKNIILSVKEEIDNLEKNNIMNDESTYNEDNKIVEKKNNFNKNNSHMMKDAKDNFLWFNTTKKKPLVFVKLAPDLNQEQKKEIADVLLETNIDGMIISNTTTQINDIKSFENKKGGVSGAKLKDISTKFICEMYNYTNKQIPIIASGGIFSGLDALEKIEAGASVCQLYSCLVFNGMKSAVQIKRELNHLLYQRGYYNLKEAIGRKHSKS
# [15] = P. aeruginosa biofilm formation inhibitors, primary screen, strain PAO1, LB-PBS medium, absorbance 600 nm (AID 1176); also: test concentration not given here; conditions: P. aeruginosa PAO1 growth/biofilm, A600, 12 h; higher = more signal
# [16] = S. cerevisiae RM11-1a growth modifiers, primary screen, strain RM11-1a, OD600, basal, 24 h (AID 1177); conditions: OD600, 24 h, higher = more signal, called active from +8 up or from −8 down;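 also: cultures grown under basal conditions with no added stressor; test concentration not given here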
# [17] = E. coli acrAB mutant growth effects, primary screen, E. coli filamentation inducers, strain DRC39, OD650, 24 h (AID 1178); conditions: higher = more signal, called active from +8 up or from −8 down;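 also: growth measured as culture turbidity by optical density at 650 nm; test concentration not given here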
# [18] = E. coli acrAB mutant growth effects, primary screen, E. coli filamentation inducers, strain DRC39, OD650, 48 h (AID 1179);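 also: screen aims at cell division blockers that make cells filament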; conditions: E. coli DRC39 delta-acrAB growth, higher = more signal, called active from +8 up or from −8 down
# [19] = RPMI8226 myeloma cell viability, profiling panel, resazurin fluorescence, basal, 24 h, PK04 Diversity Set (AID 1180); conditions: higher = more signal;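 also: RPMI8826 multiple myeloma cell line at 5000 cells per well; test concentration not given here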
# [20] = biological target: E3 ubiquitin-protein ligase XIAP (Homo sapiens) (UniProt P98170); assay: XIAP binders, primary screen, biophysical, small-molecule microarray, fluorescence 635 nm (AID 1181); conditions: small-molecule microarray binding, higher = more signal;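 also: score merges 667 nm emission and signal to noise over triplicate slides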
# Sequence of E3 ubiquitin-protein ligase XIAP (Homo sapiens) (P98170 whole entry, looked up): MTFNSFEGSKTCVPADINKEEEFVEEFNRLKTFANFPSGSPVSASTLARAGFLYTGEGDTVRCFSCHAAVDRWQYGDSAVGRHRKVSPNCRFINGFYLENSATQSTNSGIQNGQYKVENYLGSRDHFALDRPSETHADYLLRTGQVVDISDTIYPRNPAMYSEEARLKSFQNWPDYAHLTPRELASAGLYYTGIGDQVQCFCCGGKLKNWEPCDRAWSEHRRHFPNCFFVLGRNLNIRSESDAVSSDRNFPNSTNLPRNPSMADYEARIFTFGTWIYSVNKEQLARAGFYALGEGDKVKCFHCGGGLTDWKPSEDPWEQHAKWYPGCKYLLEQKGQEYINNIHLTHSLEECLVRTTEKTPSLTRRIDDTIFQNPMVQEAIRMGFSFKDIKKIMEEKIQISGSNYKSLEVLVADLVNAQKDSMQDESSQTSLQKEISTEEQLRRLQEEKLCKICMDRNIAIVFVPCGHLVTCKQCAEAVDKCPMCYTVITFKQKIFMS
Structure (SMILES),z-score [1],z-score [2],z-score [3],z-score [4],z-score [5],z-score [6],z-score [7],z-score [8],z-score [9],z-score [10],z-score [11],z-score [12],z-score [13],composite z-score [14],z-score [15],z-score [16],z-score [17],z-score [18],z-score [19],composite z-score [20]
CN1C(=O)C2C=CC(C(O)c3ccc(I)cc3)N(Nc3ccccc3)C2C1=O (stereo not given),-0.596,-0.0039,-0.268,-0.521,-0.0284,-1.07,-1.09 (inactive),-0.177,0.0807,-0.962 (inactive),-1.25,-0.245 (inactive),-0.994 (inactive),-0.359 (inactive),0.683 (inactive),-0.0359 (inactive),-1.28 (inactive),-1.4 (inactive),-1.37,0.114
CN(C)CCCNC(=O)[C@@H]1c2ccccc2C(=O)N(C2CCCCC2)[C@H]1c1ccc(CO)cc1,0.634,-0.318,0.821,-0.592,-0.514,2.43,0.626 (inactive),0.363,-0.243,0.887 (inactive),0.848,-0.737 (inactive),0.749 (inactive),-0.151 (inactive),0.0714 (inactive),0.409 (inactive),-0.101 (inactive),0.515 (inactive),0.988,-0.157
COC(=O)[C@@]1(Cc2ccc(OC)cc2)[C@H]2c3cc(C(=O)N4CCCC4)n(Cc4ccc(OC(F)(F)F)cc4)c3C[C@H]2CN1C(=O)c1ccccc1,-0.77,-0.25,-0.871,-0.889,-2.45,0.225,-0.621 (inactive),-0.638,-1.58,-0.995 (inactive),-0.0938,1.82 (inactive),-1.43 (inactive),-0.731 (inactive),0.343 (inactive),0.755 (inactive),-0.0079 (inactive),0.513 (inactive),-2.54,0.0479
Cc1ccc(S[C@]2(C(=O)NCC(C)C)CC(=O)N(C3Cc4ccccc4C3)[C@@H]2c2ccc(CO)cc2I)cc1,0.168,-0.492,-0.455,-2.37,-2.6,-0.534,-0.233 (inactive),-0.107,-1.76,-0.105 (inactive),0.0073,-1.51 (inactive),-2.16 (inactive),-0.0634 (inactive),0.503 (inactive),0.207 (inactive),-0.0452 (inactive),-0.138 (inactive),-2.55,-0.214
COc1cc(CO)cc(I)c1O[C@H]1C=C(C(=O)NCCO)C[C@@H](NCC2CCCCC2)[C@@H]1O,1.31,0.13,0.407,-0.235,0.893,1.25,-0.328 (inactive),-0.561,-1.5,0.258 (inactive),0.361,-0.964 (inactive),-0.221 (inactive),-0.257 (inactive),-0.107 (inactive),-0.489 (inactive),1.45 (inactive),0.866 (inactive),0.428,0.0831
C=C(CCCC)C(=O)CC[C@@H](OC(=O)c1cccnc1)c1ccc(OCCO)cc1,0.67,0.866,0.376,-3.34,-2.89,-0.279,-0.188 (inactive),-0.673,-0.652,0.116 (inactive),-0.211,-2.75 (inactive),-1.43 (inactive),-2.9 (inactive),0.543 (inactive),-0.208 (inactive),-0.566 (inactive),-0.547 (inactive),-2.52,0.0542
CC(CO)N1C(=O)[C@@H]2[C@H]3C(=O)OCC=C[C@H]3OC23C=CCN(c2ccc(Cl)cc2)C(=O)[C@@H]13 (stereo not given in full),0.0473,0.311,0.336,0.829,-0.485,-0.321,-0.574 (inactive),-0.818,0.0977,0.957 (inactive),0.909,-0.414 (inactive),0.675 (inactive),-0.647 (inactive),-0.897 (inactive),0.0289 (inactive),0.864 (inactive),0.734 (inactive),0.282,-0.394
COc1ccc(C(O)C2C=CC3C(=O)N(c4ccccc4)C(=O)C3N2Nc2ccccc2)cc1 (stereo not given),-0.0572,-0.936,0.204,0.254,0.0459,-1.2,-0.233 (inactive),-0.402,-0.626,0.117 (inactive),-0.377,-2.39 (inactive),-0.582 (inactive),0.618 (inactive),0.571 (inactive),-0.0179 (inactive),-0.519 (inactive),-0.43 (inactive),-0.841,0.438
